Hit rate of the full screen: of about 5,500 compounds, about 2,000 (36%) were called active. Inconclusive results (about 18%) are left out. Cut-off read from the data, not from the text of the source: active = normalized growth mostly below about 0.91 (no sharp cut-off); inconclusive = no clear call, values can overlap the other calls; inactive = mostly above about 0.92. Some of the results follow.
Experiment: chemical genetic growth profiling, strain panel (AID 1159580);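 note: tested at 20 µM; growth read once vehicle control cultures reached saturation at 30 °C; 1 = growth at the plate median or of vehicle wells; lower values mean less growth of the strain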
Conditions: S. cerevisiae deletion strains, growth OD
[1] = locus YAL013W, strain DEP1, hits give low values
[2] = locus YDR150W, strain NUM1, hits give low values
[3] = locus YGR229C, strain SMI1, hits give low values
[4] = locus YJR075W, strain HOC1, hits give low values
[5] = locus YMR263W, strain SAP30, hits give low values
[6] = locus YNL322C, strain KRE1, hits give low values
[7] = locus YPL055C, strain LGE1, hits give low values

Measured: normalized growth

O=C(O)/C(=C/c1c(C(=O)O)[nH]c2cc(Cl)cc(Cl)c12)c1ccccc1
inactive: [1] 0.99 | locus YAL040C, strain CLN3, hits give low values 1.07 | locus YCL061C, strain MRC1 (second series), hits give low values 0.977 | [2] 0.979 | locus YDR363W, strain ESC2, hits give low values 1.03 | locus YER002W, strain NOP16, hits give low values 0.993 | [3] 0.999 | [4] 0.988 | [5] 0.979 | locus YMR307W, strain GAS1, hits give low values 1.01 | locus YNL175C, strain NOP13, hits give low values 0.996 | locus YNL197C, strain WHI3, hits give low values 0.98 | locus YNL224C, strain SQS1, hits give low values 0.977 | [6] 0.975 | locus YOR083W, strain WHI5 (second series), hits give low values 0.99 | [7] 0.985

O=c1cc(C(F)(F)F)[nH]c2c(Cl)cccc12
active: [1] 0.884 | locus YBR229C, strain ROT2, hits give low values 0.816 | locus YDL101C, strain DUN1, hits give low values 0.883 | locus YEL061C, strain CIN8, hits give low values 0.886 | locus YGR078C, strain PAC10, hits give low values 0.813 | [3] 0.929 | locus YHR087W, strain rtc3, hits give low values 0.831 | locus YJR043C, strain POL32, hits give low values 0.905 | [4] 0.779 | locus YLR058C, strain SHM2 (second series), hits give low values 0.84 | locus YMR219W, strain ESC1, hits give low values 0.831 | [5] 0.844 | locus YNL153C, strain GIM3, hits give low values 0.86 | [6] 0.863 | [7] 0.823
inactive: [2] 0.86 | locus YHR030C, strain SLT2, hits give low values 0.847 | locus YLR039C, strain RIC1, hits give low values 0.846 | locus YLR085C, strain ARP6, hits give low values 0.827 | locus YLR262C, strain YPT6, hits give low values 0.847 | locus YML094W, strain GIM5, hits give low values 0.938 | locus YNL298W, strain CLA4 (second series), hits give low values 0.902 | locus YNR030W, strain Alg12, hits give low values 0.919 | locus YOL006C, strain TOP1, hits give low values 0.913 | locus YPL241C, strain CIN2, hits give low values 0.935 | locus YPR135W, strain CTF4, hits give low values 0.874

Source: PubChem BioAssay AID1159580 (chemical genetic matrix, 2015)
